Inconclusive results are not listed. Values without a mark were called inactive. The source made the active and inactive calls. The call rests on the fitted dose curve; in most records, active means well fitted curve in the direction sought with a large enough effect; inconclusive means small, poorly fitted or top-dose-only effect, or another doubt; inactive means no such curve, though single readings can be large; an effect the other way counts as inactive or inconclusive.
system: WaGa; test: qHTS assay to identify novel small-molecules to repurpose for Merkel cell carcinoma treatment (AID 1296009); settings: MCC and control cell lines, CellTiter-Glo viability, 72 h; series mostly up to 46 µM; activity change, negative = cytotoxicity: at the top concentration; further: nearly all actives have a fitted effect of over 60% in size
In short: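 After compound transfer in DMSO, plates were kept 72 hr at 37 degree celsius. Luminescent ATP signal from CellTiter-Glo served as viability measure, normalized against DMSO and no-cell controls.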
On the % scale 0 is the no-effect control and ±100 the full control effect; potency means the concentration at half of the fitted maximal effect.

Structure (SMILES)	Potency	activity change, negative = cytotoxicity
C[n+]1c2cc(N)ccc2cc2ccc(N)cc21 (tested in a mixture with another compound)	1.5 µM (active)	–
C[C@H]1C[C@H]2[C@@H]3CCC4=CC(=O)C=C[C@]4(C)[C@@]3(Cl)[C@@H](O)C[C@]2(C)[C@@]1(O)C(=O)CO	–	4.35%
CCCCOc1ccc(OCCCN2CCOCC2)cc1	–	-1.57%
CC(=O)[C@H]1CC[C@H]2[C@@H]3C[C@H](C)C4=CC(=O)CC[C@]4(C)[C@H]3[C@@H](O)C[C@]12C	–	-0.744%
CC(=O)N/N=C/c1ccc([N+](=O)[O-])o1	23.7 µM (active)	–
COc1cc2c(cc1OC)[C@@H]1CC(=O)[C@@H](CC(C)C)CN1CC2	–	3.35%
CC(=O)Oc1ccc(C(c2ccc(OC(C)=O)cc2)c2ccccn2)cc1	–	-16.1%
CN(C/C=C/c1ccccc1)Cc1cccc2ccccc12	–	-19.7%
OC(CCN1CCCCC1)(c1ccccc1)c1ccccc1	–	-6.94%
Cc1ccccc1C(=O)Nc1ccc(C(=O)N2CCCC(N(C)C)c3ccccc32)cc1 (configuration not stated)	–	-2.76%
CC1(C)O[C@@H]2C[C@H]3[C@@H]4CCC5=CC(=O)CC[C@]5(C)[C@@]4(F)[C@@H](O)C[C@]3(C)[C@]2(C(=O)CCl)O1	–	6.69%
COc1cccc2c1C(=O)c1c(O)c3c(c(O)c1C2=O)C[C@@](O)(C(C)=O)C[C@@H]3O[C@H]1C[C@H](N)[C@H](O)[C@H](C)O1	0.0237 µM (active)	–
CCCCCCCCCCCCCCCC[N+](C)(C)CC	0.119 µM (active)	–
CCCCCCC[N+](CC)(CC)CCCCc1ccc(Cl)cc1	0.668 µM (active)	–
CC1(C)O[C@@H]2C[C@H]3[C@@H]4C[C@H](F)C5=CC(=O)C=C[C@]5(C)[C@H]4[C@@H](O)C[C@]3(C)[C@]2(C(=O)CO)O1	–	-12.8%
C=C(CC)C(=O)c1ccc(OCC(=O)O)c(Cl)c1Cl	13.3 µM (active)	–
C[C@@H]1C[C@H]2[C@@H]3CCC4=CC(=O)C=C[C@]4(C)[C@@]3(F)[C@@H](O)C[C@]2(C)[C@H]1C(=O)CO	–	-0.142%
c1ccc(CNCCNCc2ccccc2)cc1	–	3.76%
CCN(CCCc1ccccc1)CCCc1ccccc1	–	-1.36%

system: C33A; test: Primary qHTS to identify gynecologic anti-cancer compounds using libraries of approved drugs and bioactive compounds (AID 1345084); settings: Gynecologic cancer cell panel viability, ATPlite luminescence, 48 h; series mostly up to 57.5 µM; activity change, negative = cytotoxicity: at the top concentration; further: nearly all actives have a fitted effect of over 55% in size
In short: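 Measured: luminescence after ATPlite addition (15 min, RT). Exposure: 48 h, 37 C, 5% CO2.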

Structure (SMILES)	activity change, negative = cytotoxicity	Potency
CC(=O)c1ccc2c(c1)N(CCCN1CCC(CCO)CC1)c1ccccc1S2	-2.16%	–
COc1cc2c(cc1OC)C(C(C(=O)N(CCc1ccc(OC)c(OC)c1OC)CCc1ccc(OC)c(OC)c1OC)c1ccccc1)=NCC2 (configuration not stated)	-0.0523%	–
C[C@H]1C[C@H]2[C@@H]3CCC4=CC(=O)C=C[C@]4(C)[C@@]3(Cl)[C@@H](O)C[C@]2(C)[C@@]1(O)C(=O)CO	-13.4%	–
CCCCOc1ccc(OCCCN2CCOCC2)cc1	-0.695%	–
CC(=O)[C@H]1CC[C@H]2[C@@H]3C[C@H](C)C4=CC(=O)CC[C@]4(C)[C@H]3[C@@H](O)C[C@]12C	-2.14%	–
O=C(OCC(O)CO)c1ccccc1Nc1ccnc2cc(Cl)ccc12 (configuration not stated)	3.89%	–
CC(=O)N/N=C/c1ccc([N+](=O)[O-])o1	-0.698%	–
COc1cc2c(cc1OC)[C@@H]1CC(=O)[C@@H](CC(C)C)CN1CC2	-6.35%	–
C=C1C[C@H]2[C@@H]3C=C(C)C4=CC(=O)CC[C@]4(C)[C@H]3CC[C@]2(C)[C@@]1(OC(C)=O)C(C)=O	-2.15%	–
CN(C)CCCOc1nn(Cc2ccccc2)c2ccccc12	-6.28%	–
CC(=O)Oc1ccc(C(c2ccc(OC(C)=O)cc2)c2ccccn2)cc1	10.6%	–
C=C1C(=C/C=C2\CCC[C@]3(C)[C@@H]([C@H](C)/C=C/[C@@H](O)C4CC4)CC[C@@H]23)C[C@@H](O)C[C@@H]1O	-1.15%	–
CN(C/C=C/c1ccccc1)Cc1cccc2ccccc12	-9.07%	–
OC(CCN1CCCCC1)(c1ccccc1)c1ccccc1	-3.34%	–
Cc1ccccc1C(=O)Nc1ccc(C(=O)N2CCCC(N(C)C)c3ccccc32)cc1 (configuration not stated)	–	inactive
CN1CCC(=C2c3ccccc3Sc3ccccc32)CC1	-9.74%	–
CC1(C)O[C@@H]2C[C@H]3[C@@H]4CCC5=CC(=O)CC[C@]5(C)[C@@]4(F)[C@@H](O)C[C@]3(C)[C@]2(C(=O)CCl)O1	-24.7%	–

Structure (SMILES)	activity change, negative = cytotoxicity	Potency
c1ccc(OCc2ccc(CCCN3CCOCC3)cc2)cc1	-22.5%	–
COC1=CC(=O)C[C@@H](C)[C@]12Oc1c(Cl)c(OC)cc(OC)c1C2=O	-0.631%	–
COc1cccc2c1C(=O)c1c(O)c3c(c(O)c1C2=O)C[C@@](O)(C(C)=O)C[C@@H]3O[C@H]1C[C@H](N)[C@H](O)[C@H](C)O1	–	0.631 µM (active)
O=C1[C@H]2CCCC[C@H]2C(=O)N1CCCCN1CCN(c2nsc3ccccc23)CC1	-25.8%	–
CN(C)C(=S)SC(=S)N(C)C	–	15.8 µM (active)
CC1(C)O[C@@H]2C[C@H]3[C@@H]4C[C@H](F)C5=CC(=O)C=C[C@]5(C)[C@H]4[C@@H](O)C[C@]3(C)[C@]2(C(=O)CO)O1	-3.36%	–
CCOC(=O)[C@H](CCc1ccccc1)N[C@@H](C)C(=O)N1Cc2ccccc2C[C@H]1C(=O)O	0.758%	–
C=C(CC)C(=O)c1ccc(OCC(=O)O)c(Cl)c1Cl	2.29%	–
Oc1ccc(Cl)c2cccnc12	3.4%	–
C/C=C(/C(=C/C)c1ccc(O)cc1)c1ccc(O)cc1	-5.41%	–
C[C@@H]1C[C@H]2[C@@H]3CCC4=CC(=O)C=C[C@]4(C)[C@@]3(F)[C@@H](O)C[C@]2(C)[C@H]1C(=O)CO	6.51%	–
c1ccc(CNCCNCc2ccccc2)cc1	-17%	–
CCCCCC=CCC=CCCCCCCCC(=O)OCC	-3.9%	–
COc1ccc(CN2CCN(C(c3ccc(F)cc3)c3ccc(F)cc3)CC2)c(OC)c1OC	–	inactive
CN(C)CC/C=C1\c2ccccc2Sc2ccc(Cl)cc21	-9.2%	–
CCN(CCCc1ccccc1)CCCc1ccccc1	-11%	–

Reference: PubChem BioAssay (NCATS)
